IL-1B inflam inh = blocks inflammasome-driven IL-1 beta release; THP-1 LPS/ATP IL-1B secretion, AlphaLISA, 16 h; stronger effect = lower value; activity change, % at 57.5 µM; actives 4.7% (n = 360,000); AID 743279; in the data active means activity change below about -50%; inconclusive means mostly about -30% to -49%
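Secreted IL-1B measured by AlphaLISA bead assay after 16 h compound exposure of THP-1 cells; compounds (final up to 57.5 uM) added 1 h before LPS (250 ng/mL) and ATP (1.25 mM) stimulation; lower signal means less secretion.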
ELG1 repair inh = blocks ELG1-dependent DNA repair in HEK293T cells | HEK293T ELG1-luciferase reporter, luminescence, 16 h; DNA damage induced by 5-fluorouridine | Potency, µM (titrated, usually from 46.1 µM), actives largely listed as inhibitors | actives 2.3% (n = 330,000) | AID 504467; further: nearly all actives have a fitted effect of over 55% in size
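Luminescence from the luciferase reporter, measured 30 min after ONE-Glo reagent at room temperature, was the read-out. Beforehand, 2,000 cells per well were exposed for 16 hr at 37 °C to 5-fluorouridine together with compound or vehicle.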
TDP1 cell CPT = DT40-hTDP1 cell growth loss with CPT. Potency, µM (top dose mostly 46.2 µM), usual class: inhibitors. chicken DT40 Tdp1-/-;hTDP1 cells + 20 nM CPT, ATP luminescence, 48 h. actives 12% (n = 420,000); further: nearly all actives have a fitted effect of over 55% in size
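Chicken DT40 Tdp1-/- cells complemented with human TDP1, 400 cells/well, exposed to compounds plus 20 nM camptothecin for at least 48 h at 37 C; viability read as ATP content by CellTiter-Glo luminescence.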
Giardia kill = kills Giardia lamblia | Giardia lamblia trophozoite viability | activity change, % at 7.66 µM, hits read low | actives 0.15% (n = 340,000) | AID 540267; in the data active means activity change below about -80%; inconclusive means between about -30% and that limit;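 further: parasites exposed to compound for two days anaerobically before the ATP read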
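Anaerobic 48 hrs incubation at 37 deg C of 100 trophozoites/well with test compounds; ATPLite 1-Step luminescence, 15-30 min RT, reports cellular ATP as viability.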
TDP1 inh = TDP1 (human) enzyme inhibition. recombinant TDP1, AlphaScreen DNA substrate cleavage. Potency, µM (series often up to 130 µM), actives largely listed as inhibitors. actives 0.28% (n = 350,000); further: nearly all actives have a fitted effect of over 40% in size
Target sequence (Q9NUW8 whole entry, looked up): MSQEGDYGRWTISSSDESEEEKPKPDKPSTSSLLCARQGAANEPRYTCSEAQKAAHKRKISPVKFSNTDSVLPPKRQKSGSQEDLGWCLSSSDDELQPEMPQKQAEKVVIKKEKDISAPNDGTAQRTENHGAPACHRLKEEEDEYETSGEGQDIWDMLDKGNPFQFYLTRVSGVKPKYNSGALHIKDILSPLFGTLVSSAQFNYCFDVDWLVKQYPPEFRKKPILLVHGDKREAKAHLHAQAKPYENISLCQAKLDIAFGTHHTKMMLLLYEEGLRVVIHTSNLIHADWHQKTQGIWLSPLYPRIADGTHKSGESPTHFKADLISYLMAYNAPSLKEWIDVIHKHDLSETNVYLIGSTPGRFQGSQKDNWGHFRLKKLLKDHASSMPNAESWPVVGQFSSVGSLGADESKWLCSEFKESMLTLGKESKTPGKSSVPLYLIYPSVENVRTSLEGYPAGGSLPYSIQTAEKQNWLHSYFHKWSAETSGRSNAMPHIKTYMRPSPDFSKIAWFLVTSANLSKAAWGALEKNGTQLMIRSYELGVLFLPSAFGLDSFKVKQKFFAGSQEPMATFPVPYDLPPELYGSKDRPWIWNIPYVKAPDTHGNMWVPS
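Enzyme-compound mixtures sat 15 min at room temperature, followed by a 5 min reaction with 15 nM final substrate and 10 min with AlphaScreen beads. Recombinant human Tdp1 was used at 1 nM final.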
DT40 TDP1 no CPT = qHTS for Inhibitors of human tyrosyl-DNA phosphodiesterase 1 (TDP1): qHTS in cells in absence of CPT | Potency, µM (highest dose often 46.2 µM), most hits filed as inhibitors | AID 686978, 2013 | actives 15% (n = 420,000) | DT40 Tdp1-/- hTDP1 cells, no CPT, ATP luminescence, 48 h; further: nearly all actives have a fitted effect of over 55% in size
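Stably hTDP1-transfected Tdp1-null chicken DT40 cells were treated with library compounds minus camptothecin and grown for at least 48 hr at 37 °C, after which cellular ATP was quantified by luminescence.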
A number is an active result; – = inactive; ? = inconclusive; · = not tested or not shown; [ ] = another dose, or the depositor's remark. Hits are enriched below; roughly 19% of the tested compounds scored in any of these assays. Unless noted, the call rests on the fitted dose curve; in most records, active means well fitted curve in the direction sought with a large enough effect; inconclusive means small, poorly fitted or top-dose-only effect, or another doubt; inactive means no such curve, though single readings can be large; an effect the other way counts as inactive or inconclusive.

SMILES | IL-1B inflam inh | ELG1 repair inh | TDP1 cell CPT | Giardia kill | TDP1 inh | DT40 TDP1 no CPT
Cc1cccc(NC(=O)Nc2ccc3c(c2)N(C)C(=O)CS3)n1 | -56 | – | ? | – | – | ?
CC1(C)C(=O)N(CCN2CCC(C(=O)c3ccc(F)cc3)CC2)c2ccccc21 | – | ? | 13µM | – | – | 15µM
Cc1cccc(C)c1Nc1c(-c2ccc(O)cc2)nc2sccn12 | · | · | 6.51µM | · | – | 7.31µM
COC(=O)c1c(-c2ccccc2)c(-c2ccccc2)nn(C)c1=O | – | – | ? | – | – | ?
COC(=O)c1ccc(Cl)cc1NC(=O)Nc1nnc(N(C)Cc2ccccc2)s1 | · | · | – | · | – | –
CCOC(=O)C1=CC[C@@H](c2cccc(Br)c2)N(S(=O)(=O)c2ccc(F)cc2)[C@H]1c1cccc(Cl)c1 | – | · | 21µM | · | · | 10µM
CCOc1ccc2c(c1)OC(c1ccc(C)cc1)(C(F)(F)F)NC2=O (centres undefined) | – | ? | 1.5µM | – | · | 1.3µM
O=C(Cc1ccccc1)N(Cc1cccnc1)c1nc2c(F)cc(F)cc2s1 | · | · | ? | · | – | ?
CCOC(=O)c1c(S(=O)(=O)N2CCN(c3cc(Cl)ccc3C)CC2)c(C)n(C)c1C | · | · | ? | · | – | 20.6µM
Nc1cc(N)nc(SCC(=O)Nc2cc(S(=O)(=O)N3CCOCC3)ccc2Cl)n1 | – | ? | ? | – | – | –
CC(NC(=O)c1ccc2c(c1)CCN2S(=O)(=O)c1ccc(Cl)cc1)c1ccccc1 (centres undefined) | · | · | 12µM | · | – | ?
Cc1ccc(S(=O)(=O)NCCS(=O)(=O)N2CCN(c3ccc(F)cc3)CC2)cc1 | – | – | ? | – | – | 12µM
COc1ccccc1N1CCN(C(c2ccccc2)c2nnc(-c3ccccc3Cl)o2)CC1 (centres undefined) | · | · | 29µM | · | – | ?
Cc1cc2ncn(/N=C/c3cc(Br)ccc3O)c2cc1C | · | – | · | · | – | ·
Cc1ccc(Cl)cc1N1CCN(C2CCCCC2NS(=O)(=O)c2ccccc2)CC1 (centres undefined) | – | ? | 16µM | – | – | 18µM
COc1ccc(N(CC(=O)Nc2ccc(C)c(C)c2)C2=NC3CS(=O)(=O)CC3S2)cc1 (centres undefined) | – | – | – | – | · | –
CCCCCOC(=O)CSc1nnc(-c2ccccc2)c(=O)[nH]1 | – | ? | – | – | – | –
Cc1[nH][nH]c(=O)c1C | – | – | – | – | – | –
COc1cccc(NC(=O)C2CC(=O)N(c3ccc(Br)cc3)C2)c1 (centres undefined) | · | · | – | · | · | –
COc1cccc(-c2ccc3ncnc(NCc4ccccc4OC)c3c2)c1 | · | · | ? | · | – | 15µM
CCOC(=O)c1cnc2cc(-c3ccc(Cl)cc3)nn2c1-c1ccccc1 | · | · | ? | · | · | 13µM
Nc1cc(N)nc(SCC(=O)NCc2ccc3c(c2)OCO3)n1 | – | – | – | – | – | –
C=CC1=C2C=C(C3CC3)N(CCCCO)C=C2C(=O)C(C)(OC(=O)c2ccco2)C1=O (centres undefined) | · | · | · | · | –[12.3 µM] | ·
CCOC(=O)c1c(C)[nH]c(/C(C)=N/NC(=O)c2cccnc2)c1C | – | · | – | · | · | ?
COc1cc(C(=O)N2CCN(S(=O)(=O)c3ccc(F)cc3)CC2)cc(OC)c1OC | – | – | – | – | – | –
SMILES | IL-1B inflam inh | ELG1 repair inh | TDP1 cell CPT | Giardia kill | TDP1 inh | DT40 TDP1 no CPT
CN(Cc1ccc(F)cc1)C(=O)CNC(=O)c1ccc2c(c1)OCO2 | – | – | – | – | – | –
Cc1ccc(CNC(=O)c2cccc(NC(=O)N3CCSc4ncccc43)c2)cc1 | · | · | ? | · | – | 21µM
O=C(NCCc1ccccc1)c1ccc(NC(=O)c2cccnc2)cc1 | – | – | – | – | · | ?
CNCCCOc1ccc(C)cc1Br | – | ? | – | – | ? | –
O=C1NC[C@@H](CCCCN2C[C@H](Cc3ccc(O)cc3)N(CCC3CCCCC3)C(=O)C2=O)N(Cc2ccccc2)C1=O | – | · | – | · | · | –
CCS(=O)(=O)N1CCC2(CC1)OC(=O)C(C)=C2C(=O)NCc1ccccc1C | · | · | ? | · | – | –
O=C(CNc1cccc(S(=O)(=O)N2CCCC2)c1)Nc1ccc(C(F)(F)F)cc1 | ? | – | 16.4µM | – | – | 14.6µM
COC(=O)c1sccc1S(=O)(=O)N(CC(=O)Nc1cc(C)ccc1C)c1ccc(C)c(C)c1 | · | · | 21µM | · | – | 21µM
O=C(c1ccc(Cl)cc1)c1c[nH]c(C(=O)NNc2ccccc2)c1 | – | – | – | – | – | –
CC1(C(=O)Nc2cnc3ccccc3c2)CCN1Cc1ccc2c(c1)OCCO2 (centres undefined) | – | · | ? | · | · | ?
O=C(/C(C=Nc1ccc(Br)cc1)=C(/O)c1ccco1)C(F)(F)F | – | ? | – | – | – | –
COc1ccc2[nH]c3c(c2c1)CCN1C(=O)C(CC(=O)NCCCN(C)C)C[C@H](C(=O)N(C(C)C)C(C)C)[C@@]31C (some centres undefined) | – | – | – | – | – | –
Cc1cc(NC(=O)CSCC(=O)Nc2ccccc2Oc2ccccc2)no1 | – | – | – | – | · | ?
COc1cccc(C2CC(=O)Nc3cc4c(cc32)OCO4)c1OC(C)C (centres undefined) | · | · | 21µM | · | – | ?
Cc1cn2c(=O)cc(COC(=O)c3ccc(NC(=O)c4ccc(C(C)(C)C)cc4)cc3)nc2s1 | · | · | – | · | – | ?
C=C(C)CN(CC)c1nc(N)c2c(N)nc3c(c2c1C#N)CC(=O)N3C12CC3CC(CC(C3)C1)C2 | -60 | ? | 3.3µM | – | – | 3.3µM
COc1cc(NC(=O)C[n+]2ccc(C(=O)c3ccccc3)cc2)cc(OC)c1 | – | ? | 23.1µM | – | – | 13µM
CC(=O)NC(c1ccccc1)c1nc(-c2cnc3ccccc3c2)cs1 (centres undefined) | – | · | 11.6µM | · | · | 20.6µM
CCCCCC=CCC=CCCCCCCCC(=O)OCC | · | · | – | · | · | –
O=C(N/N=C/c1cccn1-c1ccc([N+](=O)[O-])cc1)c1cccnc1 | – | – | 13µM | – | – | 25.9µM

Bioassay records as filed in PubChem BioAssay.
